Sampled rows, rich in hits. Any-hit rate of the full collection: about 3.5%.
GPR151 activ – human GPR151 activation; 650,000 tested, 1% active; PathHunter beta-arrestin GPR151 cells, luminescence; activation, % at 11.2 µM; AID 1508602; in the data active means activation above about 4.9%
Target sequence (Q8TDV0 whole entry, looked up): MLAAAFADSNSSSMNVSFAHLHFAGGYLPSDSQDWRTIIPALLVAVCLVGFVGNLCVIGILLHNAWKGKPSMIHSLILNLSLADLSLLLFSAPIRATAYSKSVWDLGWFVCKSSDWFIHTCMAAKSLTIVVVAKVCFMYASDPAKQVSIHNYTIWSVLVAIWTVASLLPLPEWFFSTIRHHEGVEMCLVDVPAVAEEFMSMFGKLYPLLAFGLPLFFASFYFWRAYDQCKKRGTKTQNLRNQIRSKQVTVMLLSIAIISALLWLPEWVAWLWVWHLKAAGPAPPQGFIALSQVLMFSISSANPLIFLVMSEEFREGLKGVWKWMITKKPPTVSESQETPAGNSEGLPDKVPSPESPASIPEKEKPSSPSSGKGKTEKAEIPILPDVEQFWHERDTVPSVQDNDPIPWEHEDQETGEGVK
FBW7 act – activators of human E3 ligase FBW7 | Q969H0 | AlphaScreen FBW7–phospho-cyclin E peptide binding, activator screen | normalized activity (activation), % at 26.1 µM | 650,000 tested, 0.13% active; in the data active means normalized activity above about 1.9%;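 further: purified mutant Fbw7 with reduced substrate affinity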
MITF inh – inhibitors of human MITF. AlphaScreen MITF homodimerization, bead proximity signal. inhibition, % at 2.6 µM. AID 1259374. O75030. 650,000 tested, 0.91% active; in the data active means inhibition above about 50%
TEAD-YAP block – TEAD-YAP interaction inhibition; HEK-TIYL cells, TEAD-Gal4/YAP UAS-luciferase luminescence; inhibition, % at 9.12 µM; 640,000 tested, 1.4% active; AID 1259422; in the data active means inhibition above about 32%
MITF confirm – human MITF inhibition, confirmation | shares compounds with MITF inh | AlphaScreen MITF homodimerization, biotin/His-MITF beads | inhibition, % at 2.6 µM | 4,700 tested, 16% active | AID 1259372;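 active means inhibition above a cutoff derived from the DMSO control wells, cut at about 28% in these data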;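 further: inhibitors lower the bead chemiluminescence by keeping MITF from dimerizing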
AlphaScreen intf2 – counter-screen: compounds optically interfering with AlphaScreen; shares compounds with MITF inh; LysRS AlphaScreen counterscreen, signal interference, triplicate; inhibition, % at 2.6 µM; 4,700 tested, 7.6% active; AID 1259376;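 active means inhibition above a cutoff derived from the DMSO control wells, cut at about 30% in these data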
Hits are given with their value; - = inactive; . = not tested or not shown.

SMILES	GPR151 activ	FBW7 act	MITF inh	TEAD-YAP block	MITF confirm	AlphaScreen intf2
COc1ccc2nc(N3CCCC3)sc2c1	-	-	-	-	.	.
COc1ccc(CN2CCC(C(=O)NCc3ccc(C)cc3)CC2)cc1	-	-	76.6	-	-	-
CCc1nnc2sc(NC(=O)c3ccccc3C)nn12	-	-	-	-	.	.
O=C(CNCCN1CCOCC1)Nc1ccc2c(c1)OCO2	-	-	87.3	-	-	-
CN(C)CCOCCOc1cccc2ccccc12	-	-	62.6	-	-	-
COCCSc1nnc(-c2cnccn2)n1C	-	-	75	-	-	-
COc1ccc(CCN=C(C)C2=C(O)C(c3ccccc3)OC2=O)cc1OC (configuration not stated)	-	-	74	-	-	-
Fc1ccc(CN2CCC(N3CCOCC3)CC2)cc1	-	-	61	-	-	-
C=CCNC(=O)Cn1nc(-c2ccccc2OC)ccc1=O	-	-	72	-	-	-
C/C=C/c1ccc(OCCNC(C)CC)c(OC)c1 (configuration not stated)	-	-	-	-	.	.
Fc1ccc(-c2cc(NCCCn3ccnc3)nc(-c3ccccn3)n2)cc1	-	-	56	-	-	62
CCOc1cccc(OCCOCCNC(C)(C)C)c1	-	-	67	-	-	-
Cc1ccc(NS(=O)(=O)/C=C/c2ccccc2)cc1	-	-	-	-	.	.
O=C(N/N=C\c1ccccn1)c1ccccn1	-	-	54	-	28	82
O=C(Nc1nc(CC(=O)N2CCc3ccccc3C2)cs1)C1CC1	-	-	59.0	-	-	-
CC(C)(C)C(=O)N1CCCC(c2c(S(C)(=O)=O)cnc3ncnn23)C1 (configuration not stated)	-	-	-	-	.	.
O=C(CN1C(=O)NC2(CCCC2)C1=O)c1ccc(S(=O)(=O)N2CCCCC2)cc1	-	-	-	-	.	.
CN1CCN(Cc2cn(-c3ccccc3)nc2-c2ccc3c(c2)OCCO3)CC1	-	-	77	-	-	-
Cc1cc(C)c2oc(-c3cccc(NC(=O)c4cccnc4)c3)nc2c1	-	-	-	-	.	.
O=C(/C=C/c1ccccc1[N+](=O)[O-])N1CCCC1	-	-	-	-	.	.
CCOC(=O)c1ccc2nc(NC(=O)COC(=O)c3ccc(N4C(=O)CCC4=O)cc3)sc2c1	-	-	-	-	.	.
CCOC(=O)/C(Cl)=N\Nc1ccccc1	-	-	-	-	.	.
COc1ccc(/C=C(\C#N)C(=O)Oc2ccc([N+](=O)[O-])c3cccnc23)cc1	-	-	53.6	-	51.4	99.2
COc1cc(CN2CCN(Cc3cccc(C)c3)CC2)cc2c1OCO2	-	-	58	-	-	-
CC(C)(C)NCC(=O)Nc1c2c(nc3c1CCC3)CCC2	-	-	-	-	.	.
SMILES	GPR151 activ	FBW7 act	MITF inh	TEAD-YAP block	MITF confirm	AlphaScreen intf2
Fc1ccc(OCCCn2cncn2)cc1	-	-	70.5	-	-	-
COC1(OC)N=C(N)C2(C#N)C(c3ccc(F)cc3)C12C#N (configuration not stated)	-	-	55	-	-	-
Cc1ccc(S(=O)(=O)NCc2cccs2)cc1C(=O)O	-	-	-	-	.	.
O=C(CN1CCN(CC(=O)c2ccco2)CC1)Nc1ccc2c(c1)OCCO2	-	-	68.5	-	-	-
O=C(c1ccc([N+](=O)[O-])cc1)N1CCSC1c1ccc([N+](=O)[O-])cc1 (configuration not stated)	-	-	-	-	.	.
O=C(CCCn1c(SCC(=O)Nc2nccs2)nc2ccccc2c1=O)NCc1ccco1	-	-	-	-	.	.
CS(=O)(=O)Nc1ccc(-c2n[nH]c(=S)n2Cc2ccco2)cc1	-	-	-	-	.	.
COc1cccc(CN2CCCCC2c2cccnc2)c1OC (configuration not stated)	-	-	73	-	-	-
CCOC(=O)C1=C(C)NC2=C(C(=O)CC(c3cccs3)C2)C1c1ccc(C)s1 (configuration not stated)	-	-	-	-	.	.
CC(=O)N/N=C/c1c(C)[nH]n(-c2ccccc2)c1=O	-	-	-	-	.	.
Cc1cccc(Nc2nc(-c3c(C)nc4cc(C)ccn34)cs2)c1	-	-	-	-	.	.
O=C(Cn1c(=O)oc2ccccc21)N1CCC(Cn2cnc3ccccc32)CC1	-	-	53	-	-	-
Cc1ccccc1CN1CCN(Cc2ccccn2)CC1	-	-	79	-	-	-
NCC(=O)Nc1c2c(nc3c1CCC3)CCC2	-	-	62.0	-	-	-
O=C(NNC(=S)Nc1ccccc1)C(=O)NNC(=S)Nc1ccccc1	-	-	79	-	58	-
COc1ccc(NCc2ccc(O)c3ncccc23)c(OC)c1	-	-	75	-	46	89
O=C(NCCOc1ccccc1)c1cccc(-c2ccccc2)n1	-	-	-	-	.	.
Cc1cccc(CC(=O)Nc2c3c(nn2-c2ccc(F)cc2)CS(=O)C3)c1 (configuration not stated)	-	-	88	-	-	-
CCCCS(=O)(=O)N1CCN(CC(=O)c2cccs2)CC1	-	-	60.6	-	-	-
Cc1cc(OCCN2CCN(Cc3ccccc3)CC2)ccc1[N+](=O)[O-]	-	-	82	-	-	-
CCC(C)NC(=O)COc1ccc(-c2ccc(C#N)cc2)cc1 (configuration not stated)	-	-	-	-	.	.
CCOc1ccccc1/C=C1\N=C(c2ccccc2OC)OC1=O	-	-	-	-	.	.
Cn1c(C(=O)NCCCN2CCCC2)cc2sccc21	-	-	-	-	.	.
COC(=O)c1cccc(-c2cc(Cl)c3c(c2)CC(CNC(=O)c2ccc(=O)oc2)O3)c1 (configuration not stated)	-	-	-	-	.	.
Cc1ccc(S(=O)(=O)N2CCN(Cc3ccccc3Br)CC2)cc1	-	-	61	-	-	-
SMILES	GPR151 activ	FBW7 act	MITF inh	TEAD-YAP block	MITF confirm	AlphaScreen intf2
O=C(Nc1cccc(O)c1)/C(=C/c1ccc([N+](=O)[O-])cc1)NC(=O)c1ccccc1	-	-	52	-	-	-
c1ccc2c(OCc3nc4c5c6c(sc5ncn4n3)CCCCC6)cccc2c1	-	-	-	-	.	.
COc1ccccc1/C=C/CN1CCN(c2ccc([N+](=O)[O-])cc2)CC1	-	-	-	-	.	.
Cc1cc(Cl)ccc1OCC(=O)Oc1nn(C)c(=O)c(Cl)c1Cl	-	-	-	-	.	.
CC1CCCCN1C(=O)c1ccc(Oc2cnccn2)cc1 (configuration not stated)	-	-	75	-	-	-
COCC(=O)N1CCN(Cc2nc3ccccc3[nH]2)CC1	-	-	58	-	-	-
COc1ccc(CCNC(=O)C(=O)NCCCN2CCOCC2)cc1	-	-	-	-	.	.
OCc1cn(-c2ccccc2)nc1-c1ccc2c(c1)OCCO2	-	-	-	-	.	.
CC1CCC(N2CCN(Cc3ccc([N+](=O)[O-])cc3)CC2)CC1 (configuration not stated)	-	-	65	-	-	-
CCOC(=O)C1=C(CN2CCc3ccccc3C2)NC(=O)NC1c1ccco1 (configuration not stated)	-	-	-	-	.	.
CCOC(=O)N1CCc2c(sc(NC(=O)c3ccc(S(=O)(=O)N(C)C)cc3)c2C(=O)N2CCOCC2)C1	-	-	-	-	.	.

Assay outcomes deposited in PubChem by The Scripps Research Institute Molecular Screening Center.
